Structures are written as SMILES. Calls of active or inactive are those of the source.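 Rule for the calls, unless noted: active = viability at or below 30% in both replicate assays; inconclusive = viability at or below 30% in just one of the two assays; inactive = the rest.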

Experiment [1] is described as follows: reduced viability of SK-BR-3 breast cancer cells – cell-based, 24 h, human, pilot screen (AID 572;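 active = viability at or below 10% of carrier control in both of two separate runs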;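 note: compound exposure lasted between 18 and 24 h rather than exactly 24 h; 100% = carrier-treated control wells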). To be noted: SK-BR-3 viability, CellTiter-Glo luminescence, at 10 µM, stronger effect = lower value. In general terms: Cellular ATP, detected with luciferase, serves as a proxy for viable cell number.
A short description of experiment [2]: HUVEC growth inhibition – cell-based, human, primary screen (AID 575).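 Note: 100% = median of untreated cell wells with 0.1% DMSO on each plate.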 To be noted: HUVEC proliferation, CellTiter-Glo luminescence, 72 h; at 10 µM; stronger effect = lower value.
The nature of experiment [3]: H69AR cell proliferation blockers – human, duplicate replicates, primary screen (AID 580;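 active = viability at or under a set limit in both replicates, limit being median viability minus 3 SD, cut at about 48% in these data, passing the limit was not always enough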;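 note: 100% = mean luminescence of untreated wells and 0% = no signal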). To be noted: H69AR lung tumor cells viability, ATP luminescence, 72 h; at 10 µM; stronger effect = lower value.
Experiment [4] can be described thus: MRP1 drug-resistance reversers in H69AR cells – cell-based, doxorubicin co-treatment, pilot screen (AID 601;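 active = viability loss from added drug above about 55%, and viability with drug at most 40%, in both replicates, limit read from the data, passing the limit was not always enough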). The settings on record: CellTiter-Glo, 72 h, at 10 µM; for differential viability (reversal): stronger effect = higher value.
Experiment [5] in a line: yeast transport mutant growth inhibition pilot in 384-well plates, post-Golgi transport modulator project (AID 636; in the data active = inhibition above about 31%). The settings on record: absorbance 615 nm, about 18 h, stronger effect = higher value.
Experiment [6] is described as follows: growth suppression of yeast trafficking mutant, preliminary HTS, modulators of trafficking downstream of Golgi apparatus project, 1536-format plate, OD 615 nm (AID 637; in the data active = inhibition above about 30%). To be noted: yeast transport mutant growth, absorbance 615 nm, 18 h; stronger effect = higher value.
[7] abbreviates: H69AR cells + 2 uM doxorubicin, measured here: viability with 2 uM doxorubicin, stronger effect = lower value.
[8] abbreviates: H69AR cells, compound alone cytotoxicity.

With `O=C(CN1CCCN(S(=O)(=O)c2ccc(Br)cc2)CC1)Nc1ccc2c(c1)OCO2`, the viability in experiment [1] was 91% (inactive); in experiment [2], 75% (inactive); in experiment [3] it was 6.58% (active); in experiment [4] (setting [7]) it was 16.9%; in experiment [4] (setting [8]) it was 6.58%. Besides, the differential viability (reversal) in experiment [4] (H69AR cells + 2 uM doxorubicin) was -10.3% (inactive). The inhibition in experiment [5] was -0.52% (inactive); in experiment [6], 3.77% (inactive).
Consider `Cn1c(=O)c2c(nc(NCCCO)n2Cc2cccc(Br)c2)n(C)c1=O`, for which the viability in experiment [1] is 91% (inactive); in experiment [2], 104% (inactive); in experiment [3] it was 85.7% (inactive); in experiment [4] (setting [7]), 85.4%; in experiment [4] (setting [8]), 85.7%. Also, the differential viability (reversal) in experiment [4] (H69AR cells + 2 uM doxorubicin) was 0.26% (inactive). In addition, the results for the inhibition in experiment [5] and in experiment [6] were -5.73% (inactive) and 3.64% (inactive), respectively.
Turning to `COCCCC/C(=N\OCCN)c1ccc(C(F)(F)F)cc1`, the viability in experiment [1] is 84% (inactive); in experiment [2], 55.7% (inactive); in experiment [3], 104% (inactive); in experiment [4] (setting [7]), 83.9%; in experiment [4] (setting [8]), 104%. Moreover, in experiment [4] (H69AR cells + 2 uM doxorubicin), the differential viability (reversal) is 20% (inactive). Moreover, the inhibition in experiment [5] is -0.91% (inactive); in experiment [6], -6.83% (inactive).
For `COc1ccccc1N1CCN(C(=O)CN(Cc2ccc(Cl)cc2)S(C)(=O)=O)CC1`, the viability in experiment [1] was 91% (inactive); in experiment [2], 88.7% (inactive); in experiment [3], 99.8% (inactive); in experiment [4] (setting [7]), 95.7%; in experiment [4] (setting [8]), 99.8%. The differential viability (reversal) in experiment [4] (H69AR cells + 2 uM doxorubicin) is 4.09% (inactive). Moreover, the inhibition in experiment [5] is -5.45% (inactive); in experiment [6], -0.49% (inactive).
Consider `Cc1cccc(NC(=O)CCCCCN2C(=O)c3ccccc3C2=O)n1`, for which the viability in experiment [1] is 92% (inactive); in experiment [2], 105% (inactive); in experiment [3], 105% (inactive); in experiment [4] (setting [7]) it was 102%; in experiment [4] (setting [8]), 105%. Moreover, the differential viability (reversal) in experiment [4] (H69AR cells + 2 uM doxorubicin) was 2.47% (inactive). Moreover, the inhibition in experiment [5] is -7.12% (inactive); in experiment [6], 5.45% (inactive).
With `COc1nc(-c2ccc(Cl)cc2)ccc1-c1noc(-c2ccncc2)n1`, the viability in experiment [1] is 109% (inactive); in experiment [2], 103% (inactive); in experiment [3], 82.4% (inactive); in experiment [4] (setting [7]) it was 80.4%; in experiment [4] (setting [8]), 82.4%. In addition, the differential viability (reversal) in experiment [4] (H69AR cells + 2 uM doxorubicin) was 1.99% (inactive). The inhibition in experiment [5] is -6.99% (inactive); in experiment [6] it was -7.64% (inactive).
Regarding `COc1ccc(NC(=O)CSc2nc(C)cc(C(F)(F)F)n2)cc1`, the viability is 91% (inactive) in experiment [1]; 103% (inactive) in experiment [2]; 87.4% (inactive) in experiment [3]; 84.1% in experiment [4] (setting [7]); 87.4% in experiment [4] (setting [8]). In addition, the differential viability (reversal) in experiment [4] (H69AR cells + 2 uM doxorubicin) was 3.33% (inactive). The values for the inhibition in experiment [5] and in experiment [6] were -6.44% (inactive) and -4.91% (inactive), respectively.
Turning to `COc1cc2cc(C(c3nnnn3C3CCCC3)N3CCCCCC3)c(=O)[nH]c2cc1OC` (centres undefined), the viability was 114% (inactive) in experiment [1], 92.3% (inactive) in experiment [2], 59.7% in experiment [4] (setting [7]) and 59.1% in experiment [4] (setting [8]). Also, in experiment [4] (H69AR cells + 2 uM doxorubicin), the differential viability (reversal) is -0.62% (inactive). In addition, the inhibition was -3.87% (inactive) in experiment [5] and -2.91% (inactive) in experiment [6].
For the compound `CCOc1nc(OCC)nc(N2CCC(C)CC2)n1`, the viability in experiment [1] is 91% (inactive); in experiment [2] it was 108% (inactive); in experiment [3], 84.9% (inactive); in experiment [4] (setting [7]), 95.4%; in experiment [4] (setting [8]), 84.9%. The differential viability (reversal) in experiment [4] (H69AR cells + 2 uM doxorubicin) is -10.5% (inactive). Also, the values for the inhibition in experiment [5] and in experiment [6] were -5% (inactive) and 31.4% (active), respectively.
Regarding `Cc1cnc(C(=O)Nc2ccccc2-n2cccc2)cn1`, the viability in experiment [1] is 94% (inactive); in experiment [2], 105% (inactive); in experiment [3], 92.4% (inactive); in experiment [4] (setting [7]), 88.6%; in experiment [4] (setting [8]), 92.4%. For the same compound, the differential viability (reversal) in experiment [4] (H69AR cells + 2 uM doxorubicin) is 3.75% (inactive). Besides, the values for the inhibition in experiment [5] and in experiment [6] were -7.6% (inactive) and -2.73% (inactive), respectively.
As for `CN1CCN(CCCN2c3ccccc3Sc3ccc(Cl)cc32)CC1`, the viability in experiment [1] is 25%; in experiment [2], 3.48% (active); in experiment [4] (setting [7]), 58.6%; in experiment [4] (setting [8]), 43.1%. The differential viability (reversal) in experiment [4] (H69AR cells + 2 uM doxorubicin) is -15.4% (inactive).
For the compound `Cc1ccc(C(O)c2nc3ccccc3n2C(C)C)cc1` (centres undefined), the viability was 62% (inactive) in experiment [1]; 101% (inactive) in experiment [2]; 91.5% (inactive) in experiment [3]; 87.8% in experiment [4] (setting [7]); 91.5% in experiment [4] (setting [8]). For the same compound, the differential viability (reversal) in experiment [4] (H69AR cells + 2 uM doxorubicin) was 3.7% (inactive). The inhibition in experiment [5] was -7.53% (inactive); in experiment [6], -5.82% (inactive).
`CC(C)CCn1c(SCC#N)nc2c(sc3ccccc32)c1=O`: the viability is 102% (inactive) in experiment [1], 41.2% (inactive) in experiment [2], 53.6% in experiment [4] (setting [7]) and 55.8% in experiment [4] (setting [8]). In experiment [4] (H69AR cells + 2 uM doxorubicin), the differential viability (reversal) was 2.2% (inactive). Also, the inhibition in experiment [5] is -2.24% (inactive); in experiment [6], -7.14% (inactive).
Regarding `CCCCCCCCCCCCCCCC(O)C(N)CO` (centres undefined), the viability in experiment [1] was 60% (inactive); in experiment [2], 2.65% (active); in experiment [4] (setting [7]) it was 1.44%; in experiment [4] (setting [8]), 1.42%. In experiment [4] (H69AR cells + 2 uM doxorubicin), the differential viability (reversal) is -0.02% (inactive).
For `COc1ccc(C)cc1-n1c(N)c(C#N)c(C#N)c1-c1ccc(OC)c(OC)c1OC`, the viability is 97% (inactive) in experiment [1], 68.7% (inactive) in experiment [2] and 72.9% (inactive) in experiment [3]. In addition, the results for the inhibition in experiment [5] and in experiment [6] were -3.51% (inactive) and -1.31% (inactive), respectively.
Turning to `COc1cc(C2Nc3cccc4cccc(c34)N2)cc(OC)c1O`, the viability in experiment [1] is 92.5% (inactive); in experiment [2], 57.5% (inactive); in experiment [4] (setting [7]), 70%; in experiment [4] (setting [8]), 55.2%. The differential viability (reversal) in experiment [4] (H69AR cells + 2 uM doxorubicin) is -14.8% (inactive). Further, the inhibition was -0.92% (inactive) in experiment [5] and -4.76% (inactive) in experiment [6].
Turning to `Cc1cc(C(=O)COc2cccc3cccnc23)c(C)n1C`, the viability is 95% (inactive) in experiment [1], 80.9% (inactive) in experiment [2], 70.8% in experiment [4] (setting [7]) and 59.1% in experiment [4] (setting [8]). Further, the differential viability (reversal) in experiment [4] (H69AR cells + 2 uM doxorubicin) was -11.7% (inactive). Also, the values for the inhibition in experiment [5] and in experiment [6] were -2.67% (inactive) and -3.64% (inactive), respectively.
Turning to `CCCNC(=O)c1cc(-c2ccco2)on1`, the viability in experiment [1] was 77% (inactive); in experiment [2] it was 88.3% (inactive); in experiment [3], 97.4% (inactive). Also, the inhibition in experiment [5] was -1.87% (inactive); in experiment [6], 2.73% (inactive).
On to `COC(=O)c1ccccc1NC(=O)COc1ccc(S(=O)(=O)N2CCCC2)cc1C`, for which the viability is 90% (inactive) in experiment [1]; 87.1% (inactive) in experiment [2]; 74.4% (inactive) in experiment [3]; 66.4% in experiment [4] (setting [7]); 74.4% in experiment [4] (setting [8]). The differential viability (reversal) in experiment [4] (H69AR cells + 2 uM doxorubicin) is 8.04% (inactive). The inhibition was -3.03% (inactive) in experiment [5] and 3.83% (inactive) in experiment [6].
As for `COC(=O)c1sccc1NC(=O)c1ccco1`, the viability in experiment [1] is 109% (inactive); in experiment [2], 92.3% (inactive); in experiment [3], 96.3% (inactive); in experiment [4] (setting [7]) it was 102%; in experiment [4] (setting [8]), 96.3%. The differential viability (reversal) in experiment [4] (H69AR cells + 2 uM doxorubicin) is -5.95% (inactive). Besides, the inhibition in experiment [5] was -6.71% (inactive); in experiment [6], 7.27% (inactive).

Usually viability stands for a read-out of living cells in per cent, often relative to untreated cells. By inhibition is commonly meant the drop in the measured response relative to a control, in per cent.

Source of the values: PubChem BioAssay.
